Assay results published in PubChem BioAssay (NCI).
This is part of a sample that, as a whole, favours compounds with a hit. Of some 83,000 tested, about 20% had one in any assay.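 For each line, cells grew in 96-well plates with the test compound present at a single concentration for 48 hours.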 A number with no mark means an inactive call. The source made the active and inactive calls. The calls were made as follows: active = growth percent below 10; inactive = the rest.

Tests used:
Test in all cases: NCI-60 one-dose screen, 48 h (100 = growth as untreated, 0 = no growth, -100 = all killed)
Settings in all cases: 10 µM unless noted
[1] = tested on: DU-145 prostate
[2] = tested on: K-562 leukemia
[3] = tested on: MALME-3M melanoma
[4] = tested on: MDA-MB-231 breast
[5] = tested on: RXF 393 renal
[6] = tested on: SF-268 CNS
[7] = tested on: SF-295 CNS
[8] = tested on: SF-539 CNS
[9] = tested on: UACC-257 melanoma
[10] = tested on: M14 melanoma
[11] = tested on: HCT-15 colon
[12] = tested on: HT29 colon
[13] = tested on: SNB-75 CNS
[14] = tested on: SNB-19 CNS
[15] = tested on: U251 CNS
[16] = tested on: PC-3 prostate
[17] = tested on: SK-MEL-5 melanoma
[18] = tested on: UACC-62 melanoma
[19] = tested on: LOX IMVI melanoma
[20] = tested on: SK-MEL-28 melanoma

| Compound | growth [1] | growth [2] | growth [3] | growth [4] | growth [5] | growth [6] | growth [7] | growth [8] | growth [9] | growth [10] | growth [11] | growth [12] | growth [13] | growth [14] | growth [15] | growth [16] | growth [17] | growth [18] | growth [19] | growth [20] |
| --- | --- | --- | --- | --- | --- | --- | --- | --- | --- | --- | --- | --- | --- | --- | --- | --- | --- | --- | --- | --- |
| COc1cc(/C=C/C(=O)c2ccc(Nc3nc(Nc4ccc(F)cc4)nc(Nc4ccc(Cl)cc4)n3)cc2)cc(OC)c1OC | 68.5% | 35.8% | 56.2% | 62.6% | -31.1% (active) | 74.8% | 369% | 67.7% | 102% | 65.6% | 55% | 3.82% (active) | 0.259% (active) | 101% | 27.5% | 21.4% | 33.5% | 56.5% | 37.3% |  |
| O=C(c1ccccc1)c1c(/C=C/c2ccc(Cl)cc2)nc2ccccc2c1/C=C/c1cccs1 | 107% | 83.6% | 99.3% | 94.4% | 104% | 93.5% | 102% | 97.3% | 87.7% | 96.8% | 96.6% | 100% | 84.1% | 89.7% | 93.5% | 91.8% | 100% | 87.4% | 94.2% |  |
| O=C1NC(=Nc2ccc(Cl)cc2)S/C1=C\c1cn(-c2ccccc2)nc1-c1ccccc1 | 89% | 92.1% | 83.8% | 88.4% | 97% | 84.5% | 94.5% | 81% | 91.6% | 97.1% | 76% | 77.5% | 65.8% | 90.2% | 18.4% | 56.5% | 94.9% | 87.1% | 90.5% |  |
| Clc1ccc(-c2c3ccc(=[N+]4CCCCC4)cc-3oc3cc(N4CCCCC4)ccc23)cc1 | -91.7% (active) | -34.1% (active) | -76.4% (active) | -81.7% (active) | -91.2% (active) | -89.6% (active) | -72.6% (active) | -93.4% (active) | -78.5% (active) | -92.7% (active) | -77.1% (active) | -82.3% (active) | -70.1% (active) | -90% (active) | -79.6% (active) | -71.2% (active) | -95.4% (active) | -87.1% (active) | -70.2% (active) |  |
| CCc1ccccc1-n1c(-c2ccc(Cl)cc2)cc(-c2ccc(OC)cc2)c(C#N)c1=O | 94.6% | 101% | 148% | 92.7% | 97.5% | 93.4% | 93.2% | 102% | 112% | 93.4% | 99.6% | 103% | 93% | 105% | 114% | 84.1% | 101% | 89.1% | 89.6% |  |
| Cc1nn(-c2ccccc2)c(Cl)c1/C=C(/NC(=O)c1ccccc1)c1nc2ccccc2[nH]1 | 117% | 88.4% | 48.9% | 85.5% | 119% | 104% | 92.9% | 110% | 90.1% | 70% | 94.1% | 75.3% | 96.9% | 101% | 92.4% | 78% | 107% | 75% | 96.8% |  |
| CCN(CC)c1ccc2nc3c4ccccc4c(=NC(=O)c4ccccc4-c4c5ccc(N(CC)CC)cc5[o+]c5cc(N(CC)CC)ccc45)cc-3oc2c1 | -89.4% (active) | -85.7% (active) | 54.9% | 52.8% | 61.6% | 60.5% | -50.3% (active) | 67% | 49.7% | -3.37% (active) | 6.13% (active) | 1.92% (active) | 67.7% | -22.3% (active) | 20.5% | 12.1% | -69.8% (active) | 67.5% | -30.4% (active) | 97.4% |
| Cc1ccc(Cl)cc1NC(=O)c1cc2ccccc2cc1O | 7.76% (active) | -33.7% (active) | -32.6% (active) | -56.8% (active) | -15.6% (active) | 9.58% (active) | -9.44% (active) | -0.708% (active) | -7.13% (active) | 2.88% (active) | 8.41% (active) | 7.43% (active) | -14.3% (active) | 22.8% | 2.92% (active) | -12.6% (active) | -74.4% (active) | -11.5% (active) | 3.41% (active) | 9.98% (active) |
